Assay [1] concerns the target Cytochrome P450 2C9 (Homo sapiens) (UniProt P11712). The assay can be described thus: Cytochrome P450 Family 2 Subfamily C Member 9 (CYP2C9) small molecule antagonists: luciferase reporter qHTS assay (AID 1671198). Summed up: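 P450-Glo proluciferin substrate with CYP2C9 enzyme; 10 min RT preincubation, then NADPH regeneration 1 h at 37C; luciferin detection reagent 20 min RT, luminescence in relative luminescence units.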
(In general: A reporter such as luciferase makes a cellular process visible.)

For assay [2], the target named is Cytochrome P450 1A2 (Homo sapiens) (UniProt P05177). The assay can be described thus: Cytochrome P450 Family 1 Subfamily A Member 2 (CYP1A2) small molecule antagonists: luciferase reporter qHTS assay (AID 1671199). Summed up:
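Luminescence from luciferin formed by CYP1A2 from a proluciferin substrate, read 20 min after detection reagent. Compound was pre-incubated 10 min with enzyme-substrate, and reaction started with NADPH regeneration solution for 1 h at room temperature; furafylline control.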

The target in assay [3] is Voltage-gated inwardly rectifying potassium channel KCNH2 (Homo sapiens) (UniProt Q12809). The assay can be described thus: Human Ether-a-go-go-Related Gene (hERG) channel small molecule antagonists: fluorescence cell-based qHTS assay (AID 1671200). The method in brief:
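First, 1000 cells per well are seeded and cultured overnight at 37 C. Next, FluxOR II dye is loaded for 1 h at room temperature, protected from light. After 10 more minutes, stimulus is added and fluorescence is read.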
For orientation: Block of hERG is tested as a sign of cardiac risk.

Assay [4] deals with Cytochrome P450 3A4 (Homo sapiens) (UniProt P08684). Description: Cytochrome P450 Family 3 Subfamily A Member 4 (CYP3A4) small molecule antagonists: luciferase reporter qHTS assay (AID 1671201). Summed up: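 Enzyme and proluciferin substrate are mixed with test chemicals for 10 min, then NADPH regeneration system drives turnover for 1 h at room temperature. A detection reagent halts the reaction; luminescence after 20 min gives relative activity.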

Records with an inconclusive call do not appear. The source made the active and inactive calls. Calls follow the shape of the dose curve; as a rule, active = well fitted curve in the direction sought with a large enough effect in the repeat runs; inconclusive = weak or mixed curves; inactive = no such curve, though single readings can be large; an effect the other way counts as inactive or inconclusive.
Also: nearly all actives have a fitted effect of over 50% in size.
Potency is read from the fitted curve at half-maximal effect.

Cytochrome P450 2C9 (Homo sapiens), sequence (P11712 whole entry, looked up): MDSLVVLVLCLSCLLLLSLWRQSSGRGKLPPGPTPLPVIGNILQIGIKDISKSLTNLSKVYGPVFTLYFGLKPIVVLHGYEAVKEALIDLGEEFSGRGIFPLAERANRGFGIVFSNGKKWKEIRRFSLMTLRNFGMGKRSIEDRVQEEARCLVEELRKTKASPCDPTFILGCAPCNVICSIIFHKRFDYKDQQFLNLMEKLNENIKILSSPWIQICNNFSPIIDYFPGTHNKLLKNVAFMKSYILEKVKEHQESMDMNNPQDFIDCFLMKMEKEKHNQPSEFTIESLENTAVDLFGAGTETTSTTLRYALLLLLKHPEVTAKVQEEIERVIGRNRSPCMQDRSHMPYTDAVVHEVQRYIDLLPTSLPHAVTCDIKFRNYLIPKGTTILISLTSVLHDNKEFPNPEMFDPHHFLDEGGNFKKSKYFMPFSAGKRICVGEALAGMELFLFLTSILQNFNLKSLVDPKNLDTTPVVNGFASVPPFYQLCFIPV
Voltage-gated inwardly rectifying potassium channel KCNH2 (Homo sapiens), sequence (Q12809 whole entry, looked up): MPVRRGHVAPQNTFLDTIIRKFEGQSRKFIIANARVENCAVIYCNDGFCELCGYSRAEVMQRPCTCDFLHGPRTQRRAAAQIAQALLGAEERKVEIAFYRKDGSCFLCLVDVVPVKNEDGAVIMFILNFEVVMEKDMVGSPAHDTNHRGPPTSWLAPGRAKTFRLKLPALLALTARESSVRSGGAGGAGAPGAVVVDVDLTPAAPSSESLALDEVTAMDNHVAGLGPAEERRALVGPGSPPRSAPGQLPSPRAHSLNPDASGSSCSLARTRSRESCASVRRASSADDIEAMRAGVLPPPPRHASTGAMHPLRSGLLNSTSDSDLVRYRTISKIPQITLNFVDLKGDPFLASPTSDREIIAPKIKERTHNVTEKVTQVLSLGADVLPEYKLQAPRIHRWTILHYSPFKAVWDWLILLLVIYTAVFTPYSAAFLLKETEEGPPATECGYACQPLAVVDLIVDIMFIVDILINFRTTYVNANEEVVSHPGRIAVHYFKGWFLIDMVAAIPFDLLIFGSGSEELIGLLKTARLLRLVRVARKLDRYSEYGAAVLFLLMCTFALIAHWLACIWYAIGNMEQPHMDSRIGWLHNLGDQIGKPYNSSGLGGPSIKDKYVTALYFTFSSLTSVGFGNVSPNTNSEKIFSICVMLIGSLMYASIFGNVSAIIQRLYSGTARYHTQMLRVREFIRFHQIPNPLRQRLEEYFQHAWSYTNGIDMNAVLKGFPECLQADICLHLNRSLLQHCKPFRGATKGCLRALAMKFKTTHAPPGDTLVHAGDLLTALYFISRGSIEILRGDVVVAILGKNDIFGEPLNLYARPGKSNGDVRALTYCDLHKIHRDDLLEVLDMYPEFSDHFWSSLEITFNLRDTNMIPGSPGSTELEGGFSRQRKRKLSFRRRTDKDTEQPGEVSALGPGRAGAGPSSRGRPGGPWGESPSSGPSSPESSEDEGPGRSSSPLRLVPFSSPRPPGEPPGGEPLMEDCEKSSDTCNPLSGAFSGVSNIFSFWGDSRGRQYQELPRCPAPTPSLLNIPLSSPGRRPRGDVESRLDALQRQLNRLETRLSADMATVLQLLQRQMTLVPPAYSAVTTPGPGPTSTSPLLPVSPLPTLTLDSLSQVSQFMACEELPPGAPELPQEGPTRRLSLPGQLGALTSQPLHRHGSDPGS
Cytochrome P450 1A2 (Homo sapiens), sequence (P05177 whole entry, looked up): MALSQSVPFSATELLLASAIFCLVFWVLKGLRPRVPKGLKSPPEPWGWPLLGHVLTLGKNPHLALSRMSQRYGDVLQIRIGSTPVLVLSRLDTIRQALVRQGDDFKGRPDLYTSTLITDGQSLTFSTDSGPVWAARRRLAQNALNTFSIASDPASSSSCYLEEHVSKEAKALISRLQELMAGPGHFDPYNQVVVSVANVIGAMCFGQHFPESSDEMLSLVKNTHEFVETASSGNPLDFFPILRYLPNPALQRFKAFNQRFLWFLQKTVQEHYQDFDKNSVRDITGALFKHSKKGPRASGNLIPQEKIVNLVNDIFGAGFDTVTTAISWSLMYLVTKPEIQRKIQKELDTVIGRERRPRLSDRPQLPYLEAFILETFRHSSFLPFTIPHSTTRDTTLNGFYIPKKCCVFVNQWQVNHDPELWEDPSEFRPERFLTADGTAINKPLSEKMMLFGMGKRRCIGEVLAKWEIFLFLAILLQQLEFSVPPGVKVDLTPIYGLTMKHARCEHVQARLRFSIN
Cytochrome P450 3A4 (Homo sapiens), sequence (P08684 whole entry, looked up): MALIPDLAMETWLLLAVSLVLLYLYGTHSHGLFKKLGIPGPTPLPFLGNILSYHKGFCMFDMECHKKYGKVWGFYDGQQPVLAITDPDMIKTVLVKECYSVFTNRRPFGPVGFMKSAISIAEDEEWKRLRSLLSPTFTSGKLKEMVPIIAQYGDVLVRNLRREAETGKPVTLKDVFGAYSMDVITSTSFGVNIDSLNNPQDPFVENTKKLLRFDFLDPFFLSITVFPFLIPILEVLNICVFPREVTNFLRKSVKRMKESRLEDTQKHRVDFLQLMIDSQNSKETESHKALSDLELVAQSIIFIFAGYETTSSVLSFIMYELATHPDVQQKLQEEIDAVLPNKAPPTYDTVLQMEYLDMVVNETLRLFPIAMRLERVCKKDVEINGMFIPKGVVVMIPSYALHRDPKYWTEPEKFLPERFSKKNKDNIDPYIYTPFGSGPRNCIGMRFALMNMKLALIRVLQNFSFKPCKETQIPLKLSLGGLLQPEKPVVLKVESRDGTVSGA

For `CCCCCCCCCCCCCCCC[N+](C)(C)CCN(Cc1ccc(OC)cc1)c1ncccn1`, the Potency is 30.9 µM (active) in assay [1] and 0.338 µM (active) in assay [3]. Moreover, the Potency result in assay [2] was “inactive”.
Regarding `Cc1onc(-c2c(Cl)cccc2Cl)c1C(=O)N[C@@H]1C(=O)N2[C@@H]1SC(C)(C)[C@@H]2C(=O)O`, the Potency in assay [1] was 13.8 µM (active). Moreover, the Potency entry in assay [2] and in assay [3] was “inactive” throughout.
On to `O=c1[nH]sc2cc(Cl)ccc12`, for which the figures for the Potency in assay [1] and in assay [2] were 13.8 µM (active) and 24.5 µM (active), respectively. Also, the Potency result in assay [3] was “inactive”.
With `CCC(C)Nc1ccc(NC(C)CC)cc1` (stereo not drawn), the Potency in assay [1] is 5.12 µM (active); in assay [2], 40.7 µM (active); in assay [3], 7.91 µM (active); in assay [4] it was 8.12 µM (active).

For the origin of these results see PubChem BioAssay (Tox21).
